Measured values: PubChem BioAssay (NCATS)
Inconclusive results are not listed. The source made the active and inactive calls. Unless noted, the call rests on the fitted dose curve; in most records, active means well fitted curve in either direction with a large enough effect (not every such curve was filed as active); inconclusive means small, poorly fitted or top-dose-only effect, or another doubt; inactive means flat fitted curve, though single readings scatter. Residues, ends and D or L forms follow the SMILES beside them.

Assays:
[1] = biological target: Lysosomal acid glucosylceramidase (Homo sapiens) (UniProt P04062); test: Glucocerebrosidase-p2 (AID 348; in the data active means potency below about 10 µM; further: potency means the concentration at half of the fitted maximal effect); conditions: purified GBA, blue fluorogenic substrate, 40 min
Summary of the method: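 Compounds titrated from 0.6 nM upwards against 0.2 nM enzyme in pH 5.9 citric acid/KH2PO4, taurocholate, tween-20; blue fluorogenic substrate 80 uM, 40 min room temperature, stopped and read Ex 365/Em 440 for AC50.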

[2] = AP1 Signaling Pathway (AID 357); conditions: ME-180 AP-1-bla reporter, EGF-induced, beta-lactamase ratio, 5 h; at 7.69 µM (top of the series) unless noted;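 further: ME-180 reporter cells stimulated with EGF at its EC50 level; on the % scale 0 is the no-effect control and ±100 the full control effect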
Summary of the method: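 Read-out was the 460nm/530nm emission ratio (excitation 405nm) after CCF4 loading for 2.5 hours at room temperature. Cells carried an AP-1-driven beta-lactamase reporter, were stimulated with EC50 EGF plus compound for 5 hours, and AC50 values came from titrations.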

[3] = NFAT Signaling Pathway (AID 444); conditions: Jurkat NFAT-bla M1, carbachol, beta-lactamase ratio, 5 h; at 7.69 µM (top of the series) unless noted;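 further: carbachol stimulus at about its EC50 of 1 µM final; on the % scale 0 is the no-effect control and ±100 the full control effect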
Summary of the method: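 Read-out: CCF4 FRET ratio (460 nm/530 nm) after 1 h RT dye loading, used for %activity and AC50 from titration series. Cells: Jurkat NFAT-β-lactamase/M1 line, treated with compound plus 1 uM carbachol for 5 h, 37 °C.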

[4] = Stat Signaling Pathway (AID 446); conditions: ME-180 (cervical carcinoma) SIE beta-lactamase reporter, IL-6 stimulated, 5 h; at 7.69 µM (top of the series) unless noted;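 further: ME-180 cervical cancer cells given 40 pM IL-6 alongside compound; SIE-controlled beta-lactamase reporter measured as 460/530 nm FRET emission ratio; on the % scale 0 is the no-effect control and ±100 the full control effect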
Summary of the method: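 IL-6/STAT signaling read in ME-180 cells via an SIE beta-lactamase reporter. Stimulus was 40 pM IL-6 (its AC50) for 5 hrs, so both activation and inhibition register.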

[5] = biological target: Glucocorticoid receptor (Homo sapiens) (UniProt P04150); test: GR-GFP Redistribution (AID 450;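 active means compounds whose dose series gives a full or clear partial fitted curve of increased nuclear translocation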; further: potency means the concentration at half of the fitted maximal effect); conditions: U2OS GR-GFP nuclear translocation, laser cytometry, 2 h
[6] = biological target: Glucocorticoid receptor (Homo sapiens) (UniProt P04150); test: GR-EFC Redistribution (AID 451; calls by dose curve; further: potency means the concentration at half of the fitted maximal effect); conditions: CHO-K1 GR-EFC translocation, beta-gal luminescence, 2 h
Summary of the method: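 Translocation of GR-ED fusion to nuclear EA restores b-gal, read by luminescence after 1 h room-temperature detection. Engineered CHO-K1 biosensor cells, 1,000/well, exposed 2 h at 37 C to titrations up to 46 uM final.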

[7] = biological target: Mitogen-activated protein kinase 10 (Mus musculus) (UniProt Q61831); test: JNK3 AlphaScreen Assay (AID 530); conditions: JNK3 lysate, c-Jun phosphorylation; series mostly up to 11.4 µM;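 further: kinase came from lysate of stimulated human HepG2 cells; signal reports phosphorylation of biotinylated GST-cJun 1-79 at Ser73 with 10 µM ATP; on the % scale 0 is the no-effect control and ±100 the full control effect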
Summary of the method: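 Room-temperature AlphaScreen kinase assay; pre-activated HepG2 lysate as JNK3 source, biotin-GST-cJun(1-79) substrate, 10 uM ATP, compound 15 min preincubation.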

[8] = biological target: 3',5'-cyclic-AMP phosphodiesterase 4B (Homo sapiens) (UniProt Q07343); test: qHTS Assay for Inhibitors of PDE-IV (AID 607; active means well fitted activation curve with a large enough effect in the main read-out, with a control signal flat, not every such curve was filed as active; further: % of control where 0% means no effect); conditions: HEK293 ACTOne CNG channel cells, membrane potential fluorescence; series mostly up to 22.9 µM
Summary of the method: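 Live HEK293 cells with a modified cyclic nucleotide-gated (CNG) channel report intracellular cAMP via membrane-potential dye fluorescence (ex 535/em 590 nm). Endogenous PDE-IV was targeted. Compounds were tested at up to 22.9 uM final; RO 20-1724 100 uM served as control.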

Sequence of Glucocorticoid receptor (Homo sapiens) (P04150 whole entry, looked up, the tested form may be a part): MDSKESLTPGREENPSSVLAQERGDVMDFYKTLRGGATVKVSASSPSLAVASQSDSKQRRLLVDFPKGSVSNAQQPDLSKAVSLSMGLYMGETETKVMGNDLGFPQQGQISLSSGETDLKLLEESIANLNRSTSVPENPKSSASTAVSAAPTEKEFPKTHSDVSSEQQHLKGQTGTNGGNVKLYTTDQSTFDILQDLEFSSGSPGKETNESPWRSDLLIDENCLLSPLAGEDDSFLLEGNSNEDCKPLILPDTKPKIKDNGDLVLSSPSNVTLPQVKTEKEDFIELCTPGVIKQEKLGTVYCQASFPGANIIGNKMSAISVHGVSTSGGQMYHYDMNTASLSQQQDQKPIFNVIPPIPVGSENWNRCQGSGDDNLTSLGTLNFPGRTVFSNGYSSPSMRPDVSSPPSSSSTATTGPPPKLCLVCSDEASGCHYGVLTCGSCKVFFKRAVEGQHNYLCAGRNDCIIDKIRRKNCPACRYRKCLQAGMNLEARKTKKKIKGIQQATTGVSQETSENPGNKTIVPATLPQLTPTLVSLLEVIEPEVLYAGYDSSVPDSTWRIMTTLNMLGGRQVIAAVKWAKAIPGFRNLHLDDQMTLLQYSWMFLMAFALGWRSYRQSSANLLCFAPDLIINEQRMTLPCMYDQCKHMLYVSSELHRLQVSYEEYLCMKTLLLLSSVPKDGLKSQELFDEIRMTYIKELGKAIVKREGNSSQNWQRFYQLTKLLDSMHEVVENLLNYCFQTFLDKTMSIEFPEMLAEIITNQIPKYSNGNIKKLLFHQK
Sequence of 3',5'-cyclic-AMP phosphodiesterase 4B (Homo sapiens) (Q07343 whole entry, looked up): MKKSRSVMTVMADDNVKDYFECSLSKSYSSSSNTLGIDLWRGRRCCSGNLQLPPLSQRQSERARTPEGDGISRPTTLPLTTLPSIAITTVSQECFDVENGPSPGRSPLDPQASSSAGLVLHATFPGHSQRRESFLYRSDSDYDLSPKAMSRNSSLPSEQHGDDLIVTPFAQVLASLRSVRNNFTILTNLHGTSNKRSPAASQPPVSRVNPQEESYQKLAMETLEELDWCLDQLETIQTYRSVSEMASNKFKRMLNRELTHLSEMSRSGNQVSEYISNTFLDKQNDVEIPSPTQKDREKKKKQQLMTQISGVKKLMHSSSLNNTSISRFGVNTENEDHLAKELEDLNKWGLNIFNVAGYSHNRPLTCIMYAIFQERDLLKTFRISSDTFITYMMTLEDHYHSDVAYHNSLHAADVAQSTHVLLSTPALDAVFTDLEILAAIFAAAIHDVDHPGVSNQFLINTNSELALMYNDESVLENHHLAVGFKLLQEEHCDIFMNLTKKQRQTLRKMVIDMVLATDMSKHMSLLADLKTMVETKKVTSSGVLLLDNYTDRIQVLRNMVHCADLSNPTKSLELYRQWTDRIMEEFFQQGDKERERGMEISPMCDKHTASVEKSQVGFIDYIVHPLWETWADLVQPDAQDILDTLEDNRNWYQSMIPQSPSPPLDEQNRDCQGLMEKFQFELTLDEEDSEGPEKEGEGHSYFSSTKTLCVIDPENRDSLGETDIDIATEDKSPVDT
Sequence of Lysosomal acid glucosylceramidase (Homo sapiens) (P04062 whole entry, looked up): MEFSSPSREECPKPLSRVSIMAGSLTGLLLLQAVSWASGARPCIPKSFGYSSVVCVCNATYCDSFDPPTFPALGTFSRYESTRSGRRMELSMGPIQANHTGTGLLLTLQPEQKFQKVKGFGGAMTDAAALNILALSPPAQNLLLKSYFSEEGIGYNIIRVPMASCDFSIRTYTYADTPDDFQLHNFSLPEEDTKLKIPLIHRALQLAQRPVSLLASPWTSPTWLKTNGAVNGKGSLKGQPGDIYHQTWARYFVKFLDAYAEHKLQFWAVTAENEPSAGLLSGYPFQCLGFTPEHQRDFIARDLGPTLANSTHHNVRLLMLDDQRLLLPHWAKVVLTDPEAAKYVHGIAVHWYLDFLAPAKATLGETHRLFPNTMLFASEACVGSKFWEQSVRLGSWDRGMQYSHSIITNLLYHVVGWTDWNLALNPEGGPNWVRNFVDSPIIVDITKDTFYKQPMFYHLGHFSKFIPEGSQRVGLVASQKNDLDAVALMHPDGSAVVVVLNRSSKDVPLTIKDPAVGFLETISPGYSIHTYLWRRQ

NS(=O)(=O)c1ccc(NCc2cnc3ccccc3c2)cc1
inactive: Potency [1] > 11.4 µM | activity change, negative = inhibition [2] -2.59% | activity change, negative = inhibition [3] 13.4% | activity, negative = inhibition [4] 0.424% | Potency [5] > 46 µM | Potency [6] > 9.22 µM | Potency [7] | Potency [8]

NCCOc1ccccn1
inactive: Potency [1] > 11.4 µM | activity change, negative = inhibition [2] 10% | activity change, negative = inhibition [3] 1.74% | activity, negative = inhibition [4] -2.14% | Potency [5] > 46 µM | Potency [6] > 9.22 µM | Potency [7] | Potency [8]

O=S1(=O)CCN(Cc2ccccn2)CC1
inactive: Potency [1] > 11.4 µM | activity change, negative = inhibition [2] 0.374% | activity change, negative = inhibition [3] 13% | activity, negative = inhibition [4] -10.3% | Potency [5] > 46 µM | Potency [6] > 9.22 µM | Potency [7] | Potency [8]

CC(C)=CCNc1ncnc2c1c(C#N)cn2[C@H]1O[C@@H](CO)[C@@H](O)[C@@H]1O
inactive: Potency [1] > 11.4 µM | activity change, negative = inhibition [2] -1.6% | activity change, negative = inhibition [3] 6.29% | activity, negative = inhibition [4] 10.4% | Potency [5] > 46 µM | Potency [6] > 9.22 µM | Potency [7] | Potency [8]

Cc1ncc(CSc2ccccc2N)c(CO)c1O
inactive: Potency [1] > 11.4 µM | activity change, negative = inhibition [2] 6.48% | activity change, negative = inhibition [3] 1.52% | activity, negative = inhibition [4] -0.62% | Potency [5] > 46 µM | Potency [6] > 9.22 µM | Potency [7] | Potency [8]

COc1ccc2c(c1)[n+]([O-])c(/C(C)=N/NC(N)=S)c(C)[n+]2[O-]
inactive: Potency [1] > 11.4 µM | activity change, negative = inhibition [2] -7.76% | activity change, negative = inhibition [3] 5.82% | activity, negative = inhibition [4] 0.294% | Potency [5] > 46 µM | Potency [6] > 9.22 µM | Potency [7] | Potency [8]

COc1cc(CN2CCCCC2)cc2cc(C(=O)O)c(=O)oc12
inactive: Potency [1] > 11.4 µM | activity change, negative = inhibition [2] 17.3% | activity change, negative = inhibition [3] 15.7% | activity, negative = inhibition [4] -2.43% | Potency [5] > 46 µM | Potency [6] > 9.22 µM | Potency [7] | Potency [8]

Cc1cccc2cc3ccc4ccccc4c3cc12
inactive: Potency [1] > 11.4 µM | activity change, negative = inhibition [2] -0.591% | activity change, negative = inhibition [3] -3.47% | activity, negative = inhibition [4] 19.6% | Potency [5] > 46 µM | Potency [6] > 9.22 µM | Potency [7] | Potency [8]

CCSCCCC(=O)O
inactive: Potency [1] > 11.4 µM | activity change, negative = inhibition [2] -6.6% | activity change, negative = inhibition [3] 2.17% | activity, negative = inhibition [4] 8.19% | Potency [5] > 46 µM | Potency [6] > 9.22 µM | Potency [7] | Potency [8]

S=C1NCN2CCN(CC2)CNC(=S)C(=S)NCN2CCN(CC2)CNC1=S
inactive: Potency [1] > 11.4 µM | activity change, negative = inhibition [2] 3.32% | activity change, negative = inhibition [3] -3.6% | activity, negative = inhibition [4] 3.07% | Potency [5] > 46 µM | Potency [6] > 9.22 µM | Potency [7] | Potency [8]

NCC(=O)[C@@H](O)[C@H](O)[C@H](O)CO
inactive: Potency [1] > 11.4 µM | activity change, negative = inhibition [2] -1.89% | activity change, negative = inhibition [3] 8.35% | activity, negative = inhibition [4] 3.6% | Potency [5] > 46 µM | Potency [6] > 9.22 µM | Potency [7] | Potency [8]

CN(/N=C\c1ccccc1O)c1ccc2ccccc2n1
inactive: Potency [1] > 11.4 µM | activity change, negative = inhibition [2] -2.44% | activity change, negative = inhibition [3] -9.81% | activity, negative = inhibition [4] 1.98% | Potency [5] > 46 µM | Potency [6] > 9.22 µM | Potency [7] | Potency [8]

CC(C)C[C@H](N)C(=O)O
inactive: Potency [1] > 11.4 µM | activity change, negative = inhibition [2] 10.7% | activity change, negative = inhibition [3] 1.77% | activity, negative = inhibition [4] 5.12% | Potency [5] > 46 µM | Potency [6] > 9.22 µM | Potency [7] | Potency [8]

CC(=O)O[C@@H]1CC[C@]2(C)C(=C[C@@H]([C@@H]3C=C4C[C@@H](OC(C)=O)CC[C@]4(C)C4=C3[C@H]3C[C@@H]5O[C@@]6(CC[C@H](C)CO6)[C@@H](C)[C@@H]5[C@@]3(C)CC4)C3=C2CC[C@@]2(C)[C@H]4[C@@H](C)[C@]5(CC[C@H](C)CO5)O[C@@H]4C[C@H]32)C1
inactive: Potency [1] > 11.4 µM | activity change, negative = inhibition [2] 7.21% | activity change, negative = inhibition [3] 21% | activity, negative = inhibition [4] -1.63% | Potency [5] > 46 µM | Potency [6] > 9.22 µM | Potency [7] | Potency [8]

NC1(C(=O)NC2(C(=O)O)CCCC2)CCCC1 (HELM PEPTIDE1{[NC1(C(=O)[*:2])CCCC1].[O=C(O)C1(N[*:1])CCCC1]}$$$$V2.0)
inactive: Potency [1] > 11.4 µM | activity change, negative = inhibition [2] 2.4% | activity change, negative = inhibition [3] -2.57% | activity, negative = inhibition [4] 8.97% | Potency [5] > 46 µM | Potency [6] > 9.22 µM | Potency [7] | Potency [8]

Nc1ccn([C@H]2O[C@H](CO)[C@@H]3[O][Sn]([c]4ccccc4)([c]4ccccc4)[O][C@H]32)c(=O)n1
inactive: Potency [1] > 11.4 µM | activity change, negative = inhibition [2] -22.1% | activity change, negative = inhibition [3] -9.06% | activity, negative = inhibition [4] -20.4% | Potency [5] > 46 µM | Potency [6] > 9.22 µM | Potency [7] | Potency [8]
